58 compounds from PubChem BioAssay AID1117358 (Southern Research Institute, 2015) can be followed below.

In all, about 2,300 compounds went through this assay and about 160 (7%) were called active. The rule behind the calls is not given here. These entries were drawn from the full list. Results with a measured potency or affinity are listed apart.

The experiment can be described thus: Vero cell cytotoxicity, dose response, cytotoxicity control for Vif-APOBEC3G degradation inhibitor project, Vero cells (AID 1117358). Conditions: CellTiter-Glo ATP luminescence, 72 h; series mostly up to 40 µM. For orientation: Cellular ATP, detected with luciferase, serves as a proxy for viable cell number.
`CCC(C)C(NC(=O)[C@@H](NC(=O)c1ccccc1F)C(C)C)C(=O)OC` (stereo partly drawn): the call was inactive. Then `C/C(=N\OC(=O)c1ccc(F)cc1)c1sc(-c2ccccc2)nc1C`, with “inactive”; and `Cc1ccc2cc(CN(Cc3nnnn3Cc3ccco3)CC3CCCO3)c(=O)[nH]c2c1C` (stereo not drawn), with “inactive”.

`C=CCNc1nc2ccccc2nc1NS(=O)(=O)c1cccs1`: the call was inactive. Then `COc1ccc(C(=O)NCc2cn3cccc(C)c3n2)cc1OC`, with “inactive”; and `CCOC(=O)C(NC(=O)NC1CCCCC1)(c1ccccc1)C(F)(F)F` (stereo not drawn), with “inactive”; and `Cc1cc(C)cc(Nc2ccc(C(=O)O)cc2N)c1`, with “inactive”. In the case of `S=C(Nc1cccc(Cl)c1)NC1CCCCC1`, the outcome was inactive. Turning to `CCCNC(=S)NC1CCCC1`, the outcome was inactive. Then `COc1ccc(C(=O)NCc2cccnc2)cc1OC`, with “inactive”. As for `CC1CCN(C(=O)CCc2nc3cc(S(=O)(=O)N(C)C)ccc3n2C)CC1`, the compound was classed as inactive. `CCOC(=O)c1c(C)[nH]c(C(=O)OCC(=O)N2c3ccccc3CC2C)c1C` (stereo not drawn): the call was inactive. Then `COc1cc(C(=O)Nc2ccc(S(=O)(=O)NC(C)C)cc2)cc(OC)c1OC`, with “inactive”; and `COc1ccccc1C(=O)Nc1ccc(S(=O)(=O)Nc2cc(C)nc(C)n2)cc1`, with “inactive”; and `COc1cc(NC(=O)c2cc3nc(C)cc(C)n3n2)c(OC)cc1Cl`, with “inactive”. Then `NC(=O)C[C@@H]1N[C@]2(C(=O)Nc3ccccc32)[C@@H]2C(=O)N(c3cc(C(F)(F)F)ccc3Cl)C(=O)[C@H]12`, with “inactive”; and `CCc1cc2cc(C)cc(C)c2nc1SCC(=O)N1CCN(C(=O)c2ccco2)CC1`, with “inactive”. Then `COc1cc(C(=O)OCCN2CCCCC2)ccc1O`, with “inactive”.

With `CCN1C(=O)c2ccccc2S(=O)c2ccc(C(=O)NC3CC3)cc21` (stereo not drawn), the call was inactive. As for `Cc1cccc(C)c1NS(=O)(=O)c1c(C)[nH]c(=O)[nH]c1=O`, the result was inactive. The result for `CC(C)(C)NC(=O)COC(=O)c1cc(S(=O)(=O)N2CCCCC2)ccc1N1CCOCC1` reads “inactive”; that for `CCN(CC)C(=O)CSCC(=O)Nc1ccccc1`, “inactive”.

As to `CC(C)(C)OC(=O)N1CCCC1C(=O)N1CCc2ccccc21` (stereo not drawn), the call was inactive. The result for `CCOC(=O)CSc1nnc(CNC(=O)c2cccs2)n1CCc1ccccc1` reads “inactive”; that for `CCN1CCc2c(C#N)c(NCc3ccccc3)nc(N(CC)CC)c2C1`, “inactive”; that for `Nn1c(SCC(=O)NC2CCCc3ccccc32)nnc1-c1cccs1` (stereo not drawn), “inactive”. Regarding `O=C(Cc1cc(=O)[nH]c(=O)[nH]1)NCC1CCCO1` (stereo not drawn), the outcome was inactive.

For `O=C(NCc1ccncc1)c1ccc(Cn2cc(C(F)(F)F)ccc2=O)cc1`, the compound was called inactive. Consider `O=C(NCc1ccccn1)c1ccc(Cn2cc(Br)cn2)o1`, for which the result was inactive. The result for `O=S(=O)(c1ccc(OCc2nc3ccccc3s2)c(Cl)c1)N1CCOCC1` reads “inactive”; that for `CCNc1nc(OCCNS(=O)(=O)c2cc(C)ccc2C)nc(N(C)C)n1`, “inactive”. The result for `CC1Cc2ccccc2N1C(=O)C1CCN(S(=O)(=O)Cc2ccccc2)CC1` (stereo not drawn) reads “inactive”; that for `CCC(Cc1ccccc1)NC(=O)C1CCN(S(=O)(=O)c2c(C)noc2C)CC1` (stereo not drawn), “inactive”. With `COC(=O)c1ccc(C)c(NS(=O)(=O)c2ccc(NC(C)=O)cc2)c1`, the compound was called inactive.

`O=C(CSc1nncs1)NC(=O)NCc1ccccc1`: the outcome was inactive. For `COc1ccc(S(=O)(=O)N(CC(=O)O)c2ccccn2)cc1`, the compound was called inactive. The result for `CC(=O)c1ccc(NC(=O)c2ccc3nc(-c4ccco4)c(-c4ccco4)nc3c2)cc1` reads “inactive”. Then `CCOc1ccc(-n2c(=O)c3c(C)c(C)sc3n(CC(=O)NCc3ccco3)c2=O)cc1`, with “inactive”; and `Oc1c(C(c2ccccc2)N2CCN(Cc3ccccc3)CC2)sc2ncnn12` (stereo not drawn), with “inactive”.

With `CCOc1cc(C2NC(=O)NC(O)(C(F)(F)F)C2C(=O)c2ccccc2)ccc1OC` (stereo not drawn), the compound was called inactive. Then `COc1ccc(CSc2nnnn2C)cc1F`, with “inactive”; and `O=C(Nc1ccc2nc(-c3ccco3)c(-c3ccco3)nc2c1)N1CCCCCC1`, with “inactive”. Then `O=C(O)CCN1CCOCC1`, with “inactive”; and `O=C(O)c1ccc(S(=O)(=O)c2ccc3c(c2)C(=O)N(Cc2ccco2)C3=O)cc1`, with “inactive”.

Regarding `COc1cc(NC(=O)c2nnn(Cc3ccc(SC)cc3)c2N)cc(OC)c1`, the outcome was inactive.

On to `O=C(CN1C(=O)NC2(CCCCCCC2)C1=O)NCc1cccs1`, for which the outcome was inactive. Then `COCC(=O)Nc1sc2c(c1C(=O)OC)C(C(=O)OC)CC2` (stereo not drawn), with “inactive”.

In the case of `COC(=O)Nc1sc2c(c1C(=O)NCc1ccco1)CCCC2`, the call was inactive.

As to `CCOC(=O)c1cc2sc(C)cc2n1CC(=O)N1CCN(C(=O)c2ccco2)CC1`, the compound was called inactive. The result for `O=C(c1ccc2c(c1)OCCO2)C1CCN(C(=O)c2ccc(F)cc2)CC1` reads “inactive”. Then `Cc1cc(C(=O)Nc2c(C)cccc2C)n(-c2ccccc2)n1`, with “inactive”; and `CN(C)c1ccc(/C=N\NC(=O)c2csnn2)cc1`, with “inactive”; and `CCOC(=O)C1CCN(S(=O)(=O)c2cccc(-c3cn4cccnc4n3)c2)CC1`, with “inactive”. Then `Cc1nnc(NC(=O)c2ccc(S(=O)(=O)N(C)Cc3ccccc3)cc2)o1`, with “inactive”. With `O=C(Nc1ccccc1F)c1ccc(S(=O)(=O)NCC2CCCO2)cc1` (stereo not drawn), the outcome was inactive. `COc1ccc(C(=O)N2CCCN(C)CC2)cc1S(=O)(=O)N1CCCc2ccccc21`: the compound was classed as inactive. The result for `COCc1nnc(NC(=O)c2ccc(S(=O)(=O)N(C)C3CCCCC3)cc2)o1` reads “inactive”. With `CCOC(=O)c1c(-c2cccs2)csc1NC(=O)CC(C)C`, the outcome was inactive.
